# Measurements as given in PubChem BioAssay (EPA / NIEHS).
# The source made the active and inactive calls. The calls were made as follows: active = hit-call score of the fitted dose curve at least 0.9, where 1 is the maximum; inactive = score below 0.9.
# Assay: APR_HepG2_StressKinase_72hr: Apredica 72-hour HepG2 Assay for Stress Kinase (AID 2282921)
# Details: HepG2 stress kinase (phospho-c-Jun) imaging, actives raise or lower the signal
# Experimental: APR_HepG2_72hr is a cell-based, multiplexed-readout assay that uses HepG2, a human liver cell line, with measurements taken at 72 hours after chemical dosing in a 384-well plate.APR_HepG2_StressKinase_72hr is one of 10 assay component(s) measured or calculated from the APR_HepG2_72hr assay. It is designed to make measurements of enzyme activity, a form of enzyme reporter, as detected with fluorescence intensity signals by HCS Fluorescent Imaging technology.Data from the assay component APR_HepG2_StressKinase_72hr was analyzed into 1 assay endpoint. This assay endpoint, APR_HepG2_StressKinase_72hr, was analyzed with bidirectional fitting relative to DMSO as the negative control and baseline of activity. Using a type of enzyme reporter, measures of protein for gain or loss-of-signal activity can be used to understand the signaling at the pathway-level as they relate to the gene . Furthermore, this assay endpoint can be referred to as a primary readout, because this assay has produced multiple assay endpoints where this one serves a signaling function. To generalize the intended target to other relatable targets, this assay endpoint is annotated to the cell cycle intended target family, where the subfamily is stress response.
# Cells were treated with dimethyl sulfoxide (DMSO) as a solvent control at a final concentration of 0.5% v/v or with compounds in DMSO with a resulting final DMSO concentration of 0.5% v/v. Compound treatment was done at concentrations of 0.39, 0.78, 1.56, 3.12, 6.24, 12.5, 25, 50, 100, and 200 uM in duplicate on each plate. Cells were treated with compounds for 1, 24, or 72 hr. Carbonyl […] m-chloro-phenylhydrazone (CCCP) and taxol were used as positive controls for mitochondrial function and cytoskeletal stability, respectively; DMSO served as the negative control for this experiment. Cells were fixed by the direct addition of 50 uL formaldehyde in Hank's Balanced Salt Solution (HBSS) to a final concentration of 3.7%. After incubation in the fixation medium for 30 min at room temperature (293-298 K), cells were rinsed twice with HBSS and treated with cell permeabilization buffer (16 uL of 0.5% Triton X-100) for 10 min at room temperature (293-298 K) before labeling. For mitochondrial membrane potential and mitochondrial measurements, pre-fixed cells were incubated with 50 uL of MitoTracker Red CMXRos (Invitrogen) at a concentration of 250 nM for 30 min before fixation. In the remaining cases, post-fixed cells were labeled by incubation with a multiplexed mixture of primary antibodies in HBSS for 60 min at room temperature (293-298 K) to detect immunoreactivity of c-Jun (1:500), phospho-histone H3 (1:100), phospho-histone H2A.x (1:200), p53 (1:400), alpha-tubulin (1:200) and Hoechst 33342 (2 ug/mL). Cells were labeled for multiplexed imaging on two separate plates: a) Hoechst 33342, MitoTracker Red, phospho-histone H3, and alpha-tubulin, and b) Hoechst 33342, phospho-histone H2A.x, and c-Jun. A final rinse with HBSS (50 uL) was performed before analysis. The primary and secondary antibodies for the proteins were phospho-histone H3 (rabbit anti-phospho-histone H3 and FITC-donkey anti-rabbit IgG), phospho-histone H2A.x (mouse anti-phospho-histone H2A.x and FITC-donkey anti-mouse IgG), c-Jun (rabbit anti-phospho-c-Jun and Cy3-donkey anti-rabbit IgG), p53 (sheep anti-p53 and Cy5-donkey anti-sheep IgG), alpha-tubulin (mouse anti-alpha-tubulin and Cy5-donkey anti-mouse IgG). These antibodies are available as the CellCiphr HepG2 assay kit (Millipore).Digital images of each well were captured using a Cellomics ArrayScan VTI (Thermo Scientific Cellomics) (0.8 NA objective, 0.63x optical coupler, and XF-93 filter set) at 20x magnification. The images were acquired using the autofocus feature of the ArrayScan instrument, which entails the following steps. First, the camera focuses on channel 1 (Hoechst 33342), where nuclei are identified. Second, a Z offset of 1 um is used for capturing mitochondria (MitoTracker Red). […]
Structure (SMILES),outcome,AC50
CCOP(=O)(OCC)Oc1nc(Cl)c(Cl)cc1Cl,inactive,
CCNC(=O)NC(=O)C(C#N)=NOC,inactive,
Clc1nc(Cl)nc(Nc2ccccc2Cl)n1,inactive,
CCCN(CC)CC1COC2(CCC(C(C)(C)C)CC2)O1 (stereo not given),inactive,
OC(c1ccc(Cl)cc1)(c1ccc(Cl)cc1)C(Cl)(Cl)Cl,inactive,
CC1(C)CCC(=Cc2ccc(Cl)cc2)C1(O)Cn1cncn1 (stereo not given),inactive,
CCC(C)n1c(=O)[nH]c(C)c(Br)c1=O (stereo not given),inactive,
O=P(O)(O)CCCl,inactive,
COC(=O)c1c(C(F)F)nc(C(F)(F)F)c(C2=NCCS2)c1CC(C)C,inactive,
CC(C)N1C(=O)N(c2ccccc2)CSC1=NC(C)(C)C,inactive,
Clc1cccc(C(Cl)(Cl)Cl)n1,inactive,
COC(=O)NC(=S)Nc1ccccc1NC(=S)NC(=O)OC,inactive,
O=C1C2CC=CCC2C(=O)N1SC(Cl)(Cl)Cl (stereo not given),inactive,
COP(=S)(OC)Oc1ccc([N+](=O)[O-])c(C)c1,inactive,
CC1(C)C(C(=O)OC(C#N)c2cccc(Oc3ccccc3)c2)C1(C)C (stereo not given),inactive,
CN/C(=N\[N+](=O)[O-])NCc1cnc(Cl)s1,inactive,
CCCCC(O)(Cn1cncn1)c1ccc(Cl)cc1Cl (stereo not given),,122 µM (active)
COCC(=O)N(c1c(C)cccc1C)C(C)C(=O)OC (stereo not given),inactive,
COc1cc(Cl)c(OC)cc1Cl,inactive,
COCc1cnc(C2=NC(C)(C(C)C)C(=O)N2)c(C(=O)O)c1 (stereo not given),inactive,

Structure (SMILES),outcome,AC50
COC(=O)NS(=O)(=O)c1ccc(N)cc1,inactive,
Cc1ccc(N=CN(C)C=Nc2ccc(C)cc2C)c(C)c1,inactive,
CC(C)=CC1C(C(=O)OCc2coc(Cc3ccccc3)c2)C1(C)C (stereo not given),inactive,
CCSC(=O)N1CCCCCC1,inactive,
CS(=O)(=O)c1ccc(C(=O)C2C(=O)CCCC2=O)c([N+](=O)[O-])c1,inactive,
Cc1cnc(C2=NC(C)(C(C)C)C(=O)N2)c(C(=O)O)c1 (stereo not given),inactive,
CC1(C)C(C=C(Cl)Cl)C1C(=O)OC(C#N)c1cccc(Oc2ccccc2)c1 (stereo not given),inactive,
C=C(C)CN(CC)c1c([N+](=O)[O-])cc(C(F)(F)F)cc1[N+](=O)[O-],inactive,
CO/N=C(/C1=NOCCO1)c1ccccc1Oc1ncnc(Oc2ccccc2Cl)c1F,inactive,
CCOP(=S)(OCC)Oc1nc(Cl)n(C(C)C)n1,inactive,
CCOC(=O)C(C)OC(=O)c1cc(Oc2ccc(C(F)(F)F)cc2Cl)ccc1[N+](=O)[O-] (stereo not given),inactive,
CS(=O)(=O)c1cc(C(F)(F)F)ccc1C(=O)c1cnoc1C1CC1,inactive,
CC(C)Nc1nc(Cl)nc(NC(C)C)n1,inactive,
CCOc1cc(C(C)(C)C)ccc1C1COC(c2c(F)cccc2F)=N1 (stereo not given),inactive,
CC(C)N1C(=O)c2ccccc2NS1(=O)=O,inactive,
CCOc1nc(F)cc2nc(S(=O)(=O)Nc3c(Cl)cccc3Cl)nn12,inactive,
Nc1cnn(-c2ccccc2)c(=O)c1Cl,inactive,
COC(=O)N(C(=O)N1CO[C@@]2(C(=O)OC)Cc3cc(Cl)ccc3C2=N1)c1ccc(OC(F)(F)F)cc1,inactive,
COc1cc(OC)nc(NC(=O)NS(=O)(=O)c2ncccc2OCC(F)(F)F)n1,inactive,
CC(C)C1(C)N=C(c2ncccc2C(=O)O)NC1=O (stereo not given),inactive,
